Assay results taken from PubChem BioAssay (NCI).
This is part of a sample that, as a whole, favours compounds with a hit. Of some 83,000 tested, about 20% had one in any assay.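 Note: values are percent growth. 100 is the growth of untreated cells, values between 100 and 0 indicate rising inhibition; between -100 and 0 indicates cell death.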 A number with no mark means an inactive call. Calls of active or inactive are those of the source. Rule for the calls: active = growth percent below 10; inactive = the rest.

Legend:
Experiment in all cases: NCI-60 one-dose screen, 48 h (100 = growth as untreated, 0 = no growth, -100 = all killed)
NCI-H322M lung = conditions: 10 µM
HOP-62 NSCLC = conditions: 10 µM
NCI-H460 lung = conditions: 10 µM
NCI-H522 lung = conditions: 10 µM
A549/ATCC NSCLC = conditions: 10 µM
DU-145 prostate = conditions: 10 µM
SF-268 CNS = conditions: 10 µM
SF-295 CNS = conditions: 10 µM
SF-539 CNS = conditions: 10 µM
M14 melanoma = conditions: 10 µM
HCT-15 colon = conditions: 10 µM
HT29 colon = conditions: 10 µM
SNB-75 CNS = conditions: 10 µM
SNB-19 CNS = conditions: 10 µM
U251 CNS = conditions: 10 µM
PC-3 prostate = conditions: 10 µM
UACC-62 melanoma = conditions: 10 µM
SK-MEL-28 melanoma = conditions: 10 µM
SK-MEL-2 melanoma = conditions: 10 µM
HL-60(TB) leukemia = conditions: 10 µM unless noted

| Structure (SMILES) | growth (NCI-H322M lung) | growth (HOP-62 NSCLC) | growth (NCI-H460 lung) | growth (NCI-H522 lung) | growth (A549/ATCC NSCLC) | growth (DU-145 prostate) | growth (SF-268 CNS) | growth (SF-295 CNS) | growth (SF-539 CNS) | growth (M14 melanoma) | growth (HCT-15 colon) | growth (HT29 colon) | growth (SNB-75 CNS) | growth (SNB-19 CNS) | growth (U251 CNS) | growth (PC-3 prostate) | growth (UACC-62 melanoma) | growth (SK-MEL-28 melanoma) | growth (SK-MEL-2 melanoma) | growth (HL-60(TB) leukemia) |
| --- | --- | --- | --- | --- | --- | --- | --- | --- | --- | --- | --- | --- | --- | --- | --- | --- | --- | --- | --- | --- |
| CC[C@@]12CC(C(=O)OC)=C3Nc4cc5c(cc4[C@@]34CCN(C[C@H]3O[C@H]31)[C@@H]24)[C@@H]1[C@H](O5)[C@@H](O)[C@@]2(CC)CC(C(=O)OC)=C3Nc4cc(OC)ccc4[C@@]34CCN1[C@@H]24 | 25.1% | 21.5% | 15.9% | 2.96% (active) | 25.7% | 50.7% | 38.5% | 0.382% (active) | 21.7% | 28.7% | -38.1% (active) | 10.7% | -4.82% (active) | 21.3% | 17.2% | 22.2% | 3% (active) | 27.1% | -12% (active) | -17% (active) |
| O=C(NCCCCC(c1ccc(F)cc1)c1ccc(F)cc1)Nc1ccc([N+](=O)[O-])c(C(F)(F)F)c1 | 6.54% (active) | -29% (active) | 7.56% (active) | -16.9% (active) | 6% (active) | 20.9% | 18.5% | -4.61% (active) | -28.2% (active) | -23.1% (active) | 0.604% (active) | -11% (active) | -9.8% (active) | 17.1% | 2.48% (active) | -4.82% (active) | -14.9% (active) | 16.5% | -71% (active) | – |
| CC(=O)Oc1ccccc1C(=O)[Se]C(=NC(C)C)NC(C)C | -82.6% (active) | -70.9% (active) | -70.2% (active) | -97% (active) | -3.31% (active) | -92.6% (active) | -30.9% (active) | -79% (active) | -98% (active) | -92.7% (active) | -45.6% (active) | -57% (active) | -94.6% (active) | -88.5% (active) | -87.8% (active) | -62.9% (active) | -44.2% (active) | -85.5% (active) | -79.4% (active) | -41.3% (active) |
| CC(C)N=C([Se])NC(=O)c1ccccc1 | -3.38% (active) | 8.36% (active) | -25.8% (active) | -77.7% (active) | 8.83% (active) | -74.6% (active) | 14.3% | -23.9% (active) | -82.9% (active) | -65.2% (active) | 1.65% (active) | 12.5% | -49.5% (active) | 11.4% | -59.4% (active) | -21.8% (active) | -35.3% (active) | -43.9% (active) | -40% (active) | -15.4% (active) |
| O=C(/C=C/c1ccc(Cl)cc1Cl)c1nc2ccccc2n1Cc1ccc(Br)cc1 | 84.4% | 94.8% | 78.1% | 88.2% | 86.5% | 83.9% | 81% | 79.4% | 84% | 78.4% | 46.6% | 53.9% | 50.4% | 74.8% | 45% | 67.1% | 60.7% | 89.5% | 97.2% | 60% |
| O=C(/C=C/c1ccco1)c1nc2ccccc2n1Cc1ccc(Br)cc1 | 62.2% | 57% | 32.4% | 4.59% (active) | 47.3% | 28.1% | 45.4% | 53.5% | 26.7% | 26.2% | 9.97% (active) | 29.3% | 33.6% | 54.4% | 18.2% | 34.2% | 28.7% | 56.2% | 46.2% | 16% |
| CC12OOC(C)(OO1)C2CCC(=O)NCCNc1ccnc2cc(Cl)ccc12 (stereo not given) | 97.4% | 89.9% | 101% | -61.6% (active) | 119% | 104% | 95.6% | 91.1% | 102% | 105% | 95.2% | 105% | 101% | 98.2% | 110% | 98% | 91.8% | 104% | 105% | – |
| Cc1c2oc3c(C)ccc(C(=O)N[C@@H]4C(=O)N[C@H](C(C)C)C(=O)N5CCC[C@H]5C(=O)N(C)CC(=O)N(C)[C@@H](C(C)C)C(=O)OC4C)c3nc-2c(C(=O)N[C@@H]2C(=O)N[C@H](C(C)C)C(=O)N3CC(=O)C[C@H]3C(=O)N(C)CC(=O)N(C)[C@@H](C(C)C)C(=O)OC2C)c(N)c1=O (stereo not given in full) | 4.93% (active) | -21% (active) | 5.56% (active) | -38.6% (active) | 8.06% (active) | 12.8% | -9.63% (active) | 1.34% (active) | -28.4% (active) | -8.68% (active) | 3.67% (active) | 1.14% (active) | -70.6% (active) | 4.37% (active) | 1.58% (active) | 1.32% (active) | -57.5% (active) | -27.8% (active) | -68.5% (active) | – |
| CC(=C\C(=O)Oc1ccc2c3c1OC1C(O)CCC4(O)C(C2)N(CC2CCC2)CCC314)/C=C1\CCCc2ccccc21 (stereo not given) | 69.9% | 85.6% | 12.1% | 47.2% | 48.9% | 82.1% | 73.5% | 63.2% | 67.8% | -51.4% (active) | 7.2% (active) | 8.3% (active) | 59.8% | 70.5% | 47.4% | 40.8% | -16.4% (active) | 17.1% | 84.3% | 17.9% |
| C=CC[Se]C(=O)c1ccc(C(=O)[Se]CC=C)s1 | -63.7% (active) | -70.9% (active) | -53.2% (active) | -95.5% (active) | 1.38% (active) | -92.8% (active) | -39.4% (active) | -52.5% (active) | -97% (active) | -90% (active) | -42.5% (active) | -7.14% (active) | -96.8% (active) | -73.1% (active) | -86.2% (active) | -58.2% (active) | -22.8% (active) | -70.8% (active) | -65.6% (active) | – |
| COc1cc(OC)c(S(=O)(=O)N(CCCl)CCCl)cc1C(=O)/C=C/c1ccc(C)cc1 | 89.1% | 70.8% | 31.9% | 82.6% | 79.2% | 88.3% | 67.2% | 66.7% | 56.9% | 86.4% | 81.8% | 80.7% | 90.1% | 29.8% | -2.54% (active) | 67.6% | 74.3% | 102% | 92.3% | 65.6% |
| COCCOCCOCCOc1ccc(-n2cc(CCCN(CCNc3ccnc4cc(Cl)ccc34)C(=O)CCC(=O)O[C@@H]3O[C@@H]4OC5(C)CC[C@H]6[C@H](C)CC[C@@H]([C@H]3C)[C@@]46OO5)nn2)cc1 | 69.2% | 61.2% | 52% | 1.23% (active) | 46.1% | 62% | 56.9% | 40.5% | 47.4% | 34.8% | 14.2% | 20.6% | 57.6% | 56.3% | 46% | 32.3% | 37% | 53.1% | 47.9% | -27.5% (active) |
| C#CC[Se]C(=O)c1ccc(C(=O)[Se]CC#C)s1 | 14.5% | 29.8% | 40.9% | 99.8% | 31.1% | 56% | 105% | 13.3% | 65.5% | 73.7% | 93.2% | 63.6% | 109% | 58.7% | 44.7% | 44.9% | 92.3% | 104% | 126% | -19.7% (active) |
| COC(=O)C[C@](O)(CCCC(C)C)C(=O)O[C@H]1C(OC)=C[C@@]23CCCN2CCc2cc4c(cc2[C@@H]13)OCO4 | 25.4% | 21.3% | -28.6% (active) | -59.4% (active) | -7.85% (active) | -3.16% (active) | 3.83% (active) | -8.14% (active) | -47.7% (active) | -46.4% (active) | -21.1% (active) | -22.7% (active) | -46.7% (active) | -27.7% (active) | -19.5% (active) | 1.16% (active) | 0.442% (active) | -24.3% (active) | -0.0193% (active) | -28.7% (active) |
| CN(C)CCc1cn(C2CCC2)c2cccc(O)c12 | 91.2% | 82.1% | 70.7% | 83.6% | 71.8% | 91.3% | 81.6% | 76.4% | 61.9% | 15.9% | 62.2% | 34.9% | 58.3% | 87% | 65.7% | 59.9% | 48.9% | 3.47% (active) | 99.4% | – |
